Only some compounds are listed: those with a hit (about 27% of all), similar ones and a draw of the others.
CYP2C9 act: human CYP2C9 activators, primary screen, biochemical, luminescence; Cytochrome P450 2C9 (Homo sapiens), P11712; recombinant CYP2C9, luciferin-H conversion; active compounds read high; factor 1 = untreated enzyme, 0 = blocked; activation factor at 5 µM; 96,000 tested, 1.4% active;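 active = activation factor of 2 or more for CYP2C9 at a 5 µM dose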;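 note: 0 = sulfaphenazole-blocked wells and 1 = vehicle-only wells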
CYP2C9 inh: blockers of cytochrome P450 2C9 activity – biochemical, luminescence, ADME assay, primary screen; AID 777, 2007; 96,000 tested, 20% active; CYP2C9 Supersomes, luciferin-H conversion; inhibition, % at 5 µM; P11712;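 active = blocking of liver enzyme CYP2C9 beyond about 50% at 5 µM, limit read from the data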
Cav3 T inh: Cav3.2 calcium influx blockers – cell-based, Fluo-4 calcium fluorescence, FDSS, MLSMR library, primary screen; Voltage-dependent T-type calcium channel subunit alpha-1H (Homo sapiens), O95180; Cav3.2-expressing cells; active compounds read low; B-score at 10 µM; 100,000 tested, 4% active;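 active = single-dose well whose peak fluorescence ratio is a statistical outlier from its plate by either plate-standardised score or position-corrected B-score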
CYP2C19 act: human CYP2C19 activators, primary screen, biochemical, luminescence | recombinant CYP2C19, luciferin-H EGE luminescence; active compounds read high; 0 = fully inhibited enzyme, 1 = untreated enzyme | activation factor at 5 µM | 96,000 tested, under 10 active | AID 1025, 2008;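 active = activation factor of at least 2 at 5 µM in the primary screen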;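 note: 0 = wells with 2.5 mM tranylcypromine and 1 = vehicle-only wells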
Target sequence (P33261 whole entry, looked up): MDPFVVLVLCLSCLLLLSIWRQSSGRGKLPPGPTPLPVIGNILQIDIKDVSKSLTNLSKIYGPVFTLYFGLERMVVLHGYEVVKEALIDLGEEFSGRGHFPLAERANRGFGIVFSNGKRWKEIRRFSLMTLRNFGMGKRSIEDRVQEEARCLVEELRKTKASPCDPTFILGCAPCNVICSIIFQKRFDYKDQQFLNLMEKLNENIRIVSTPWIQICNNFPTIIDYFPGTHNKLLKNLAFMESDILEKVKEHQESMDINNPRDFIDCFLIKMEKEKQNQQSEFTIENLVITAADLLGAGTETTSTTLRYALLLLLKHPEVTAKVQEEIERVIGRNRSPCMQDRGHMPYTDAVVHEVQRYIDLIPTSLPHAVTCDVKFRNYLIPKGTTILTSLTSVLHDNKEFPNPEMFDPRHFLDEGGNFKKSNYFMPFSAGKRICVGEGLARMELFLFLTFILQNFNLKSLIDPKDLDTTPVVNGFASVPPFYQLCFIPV
CYP2C19 inhib: blockers of cytochrome P450 2C19 activity – biochemical, luminescence, ADME assay, primary screen; P33261; CYP2C19 Supersomes, luciferin-H EGE luminescence, 30 min; inhibition, % at 5 µM; 96,000 tested, 21% active; AID 778, 2007;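 active = CYP2C19 inhibition above a set limit at 5 µM in the primary screen, cut at about 50% in these data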;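 note: plate controls were negative control wells for no effect and 2.5 mM tranylcypromine positive control for full effect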
An asterisk follows results filed as active.

How did CCOC(=O)c1c(C)n(Cc2ccccc2)c2ccc(OCC(O)Cn3nc(C)nc3C)cc12 (configuration not stated) do in these assays?
CYP2C9 act: 0.4; CYP2C9 inh: 62.3*; CYP2C19 act: 0.5; CYP2C19 inhib: 53.8*

What do the screens show for `CC1CCC(C(=O)NC(C(=O)N2CCC3(CC2)OCCO3)C(C)C)CC1` (configuration not stated)?
CYP2C9 act: 0.9; CYP2C9 inh: 11.7; CYP2C19 act: 0.8; CYP2C19 inhib: 15.9

Results for O=C(c1ccccc1F)c1cn(Cc2ccccc2)c2ccccc12 ?
CYP2C9 act: 1; CYP2C9 inh: 2.5; Cav3 T inh: -3.55*; CYP2C19 act: 0.4; CYP2C19 inhib: 60.4*

Results for CCOC(=O)C1=C(N)Oc2cc(C)oc(=O)c2C12C(=O)N1c3c(cc(OC)cc32)C(C)=CC1(C)C (configuration not stated) ?
CYP2C9 act: 0.8; CYP2C9 inh: 21.5; Cav3 T inh: 1.37; CYP2C19 act: 0.5; CYP2C19 inhib: 46.0

How did CCCCc1ccc2[nH]cc(CCN)c2c1 do in these assays?
CYP2C9 act: 0.4; CYP2C9 inh: 62.6*; Cav3 T inh: 0.835; CYP2C19 act: 0.7; CYP2C19 inhib: 34.5

Results for CCOP(=O)(OCC)C(c1ccccc1)N(C)C=O (configuration not stated) ?
CYP2C9 act: 0.9; CYP2C9 inh: 8.0; Cav3 T inh: 0.731; CYP2C19 act: 1; CYP2C19 inhib: 4.3

What do the screens show for `COC(=O)C1=C(N)Oc2c(c(=O)oc3ccccc23)C1c1cccnc1` (configuration not stated)?
CYP2C9 act: 0.1; CYP2C9 inh: 91.5*; Cav3 T inh: 1.43; CYP2C19 act: 0.8; CYP2C19 inhib: 23.4

How did Cc1ccc(S(=O)(=O)N[C@@H](CCCCN)C(=O)CCl)cc1 do in these assays?
Cav3 T inh: 1.84

What do the screens show for `Cc1ccc(NC(=O)CN2C(=O)CN=C(c3ccccc3)c3cc(Cl)ccc32)cc1`?
CYP2C9 act: 0.2; CYP2C9 inh: 79.8*; Cav3 T inh: -6.68*; CYP2C19 act: 0.1; CYP2C19 inhib: 90.3*

Results for CN(C)C=C1C(=O)N(C2CCCCC2)C(=O)N(C2CCCCC2)C1=O ?
CYP2C9 act: 0.9; CYP2C9 inh: 7.3; Cav3 T inh: -3.36; CYP2C19 act: 1.1; CYP2C19 inhib: -6.3

What do the screens show for `O=c1cccc2n1CC1CC2CN(C(c2ccccc2)c2sc3ncnn3c2O)C1` (configuration not stated)?
CYP2C9 act: 0.7; CYP2C9 inh: 25.5; Cav3 T inh: 0.179; CYP2C19 act: 1.2; CYP2C19 inhib: -21.0

How did CCN1C[C@@]2(COC)C3[C@@H](OC)[C@H]4[C@@H]1[C@@]3(C1C[C@H]3[C@H](OC(C)=O)C1[C@]4(OC(C)=O)C[C@H]3OC)[C@@H](OC)C[C@H]2OC(C)=O (some centres not stated) do in these assays?
Cav3 T inh: 0.276

What do the screens show for `O=P(Nc1ccccc1Cl)(c1ccccc1)c1nc2c(s1)CCCC2` (configuration not stated)?
CYP2C9 act: 0.8; CYP2C9 inh: 24.7; Cav3 T inh: -5.88*; CYP2C19 act: 0.8; CYP2C19 inhib: 15.9

How did CC(=O)OC1N=C(c2ccccc2)c2cc(Br)ccc2N(C)C1=O (configuration not stated) do in these assays?
CYP2C9 act: 0.9; CYP2C9 inh: 7.3; CYP2C19 act: 1; CYP2C19 inhib: -3.8

Results for CN1CCN(C(=O)COc2ccc3ccccc3c2Br)CC1 ?
CYP2C9 act: 1.3; CYP2C9 inh: -26.3; Cav3 T inh: 0.781; CYP2C19 act: 0.3; CYP2C19 inhib: 66.5*

Results for CC(C)c1ccc(N2C(=O)NC(=O)/C(=C\c3cnc(-c4ccccc4)nc3)C2=O)cc1 ?
CYP2C9 act: 0.8; CYP2C9 inh: 23.8; CYP2C19 act: 0.7; CYP2C19 inhib: 28.1

What do the screens show for `COc1ccc(-n2c(SC)nc3ccccc3c2=O)cc1`?
CYP2C9 act: 0.9; CYP2C9 inh: 12.2; Cav3 T inh: -0.725; CYP2C19 act: 0.8; CYP2C19 inhib: 17.6

How did CC1CC2(O)c3nonc3CCC2N1O (configuration not stated) do in these assays?
CYP2C9 act: 1; CYP2C9 inh: -1.8; Cav3 T inh: 0.56; CYP2C19 act: 0.9; CYP2C19 inhib: 6.3

Results for CC[N+](CC)(CC)CC ?
Cav3 T inh: 0.628

Results for CCOc1ccc(C2C(C#N)=C(N)Oc3c2c(=O)oc2ccccc32)cc1 (configuration not stated) ?
CYP2C9 act: 0.2; CYP2C9 inh: 83.3*; Cav3 T inh: 0.0356; CYP2C19 act: 0.9; CYP2C19 inhib: 8.9

What do the screens show for `C/C=C1\CN2[C@H]3C[C@@]45c6ccccc6N(C)[C@H]4[C@@H]2CC1C3[C@H]5O` (some centres not stated)?
Cav3 T inh: -4.6*

What do the screens show for `COC(=O)c1cc(COc2cc(C)cc3oc(=O)c4c(c23)CCC4)c(C)o1`?
CYP2C9 act: 0; CYP2C9 inh: 96.9*; CYP2C19 act: 0.2; CYP2C19 inhib: 77.6*

How did CCOCCCNC(=O)CN1C2CCC1CC(O)(c1ccc(OC)cc1)C2 (configuration not stated) do in these assays?
CYP2C9 act: 1.1; CYP2C9 inh: -6.3; Cav3 T inh: 0.649; CYP2C19 act: 1; CYP2C19 inhib: 2.0

What do the screens show for `CC(O)(CS(=O)(=O)c1cccc(C(F)(F)F)c1)C(=O)Nc1cccc(C(F)(F)F)c1` (configuration not stated)?
CYP2C9 act: 1.9; CYP2C9 inh: -90.4; Cav3 T inh: -1.35; CYP2C19 act: 0.5; CYP2C19 inhib: 51.3*

What do the screens show for `CCCCn1c(O)c(C(C)=NCCc2ccccc2)c(=O)[nH]c1=O`?
CYP2C9 act: 0.3; CYP2C9 inh: 69.4*; Cav3 T inh: -1.6; CYP2C19 act: 0.6; CYP2C19 inhib: 38.1

What do the screens show for `O=C(c1c[nH]cc1-c1ccccc1)c1cccc2ccccc12`?
Cav3 T inh: 0.875

What do the screens show for `Cc1cnn(C2CCN(C)CC2)c1N`?
CYP2C9 act: 1; CYP2C9 inh: 4.8; Cav3 T inh: 0.775; CYP2C19 act: 1.1; CYP2C19 inhib: -7.5

How did Cc1cccc(CN2CCN(CC(=O)N3CCC4(CC3)OCCO4)C2=O)c1 do in these assays?
CYP2C9 act: 0.9; CYP2C9 inh: 11.4; Cav3 T inh: 1.08; CYP2C19 act: 1; CYP2C19 inhib: 0.0

What do the screens show for `CCOC(=O)c1c(C)n(Cc2ccccc2)c2ccc(OCC(O)Cn3nc(C)cc3C)cc12` (configuration not stated)?
Cav3 T inh: -3.83

Screens as filed in PubChem.
